The whole screen tested about 5,500 compounds, of which about 2,000 (36%) were called active. Another 18% or so got no clear call; they are omitted. Rule as the data show it: active = normalized growth mostly below about 0.91 (no sharp cut-off); inconclusive = no clear call, values can overlap the other calls; inactive = mostly above about 0.92. This is one part of the list.
Assay: chemical genetic growth profiling, strain panel (AID 1159580);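 also: tested at 20 µM; growth read once vehicle control cultures reached saturation at 30 °C; 1 = growth at the plate median or of vehicle wells; lower values mean less growth of the strain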
Conditions: growth OD

Measured: normalized growth

Cc1cc(O)c(C)c2c1C(=O)Oc1c(C)c(O)c(C(=O)O)c(C)c1O2
inactive: S. cerevisiae deletion strains, locus YAL013W, strain DEP1, hits give low values 0.997 | S. cerevisiae deletion strains, locus YBR021W, strain FUR4, hits give low values 0.966 | S. cerevisiae deletion strains, locus YBR229C, strain ROT2, hits give low values 0.993 | S. cerevisiae deletion strains, locus YCL029C, strain bik1, hits give low values 0.973 | S. cerevisiae deletion strains, locus YDL035C, strain GPR1, hits give low values 0.998 | S. cerevisiae deletion strains, locus YDL074C, strain BRE1, hits give low values 1 | S. cerevisiae deletion strains, locus YDL101C, strain DUN1, hits give low values 0.988 | S. cerevisiae deletion strains, locus YDL134C, strain PPH21, hits give low values 0.98 | S. cerevisiae deletion strains, locus YDL185W, strain tfp1, hits give low values 0.989 | S. cerevisiae deletion strains, locus YDL192W, strain arf1, hits give low values 0.983 | S. cerevisiae deletion strains, locus YDR101C, strain arx1, hits give low values 0.974 | S. cerevisiae deletion strains, locus YDR150W, strain NUM1, hits give low values 0.999 | S. cerevisiae deletion strains, locus YDR162C, strain NBP2, hits give low values 1.02 | S. cerevisiae deletion strains, locus YDR318W, strain mcm21, hits give low values 0.971 | S. cerevisiae deletion strains, locus YDR388W, hits give low values 0.98 | S. cerevisiae deletion strains, locus YDR502C, strain sam2, hits give low values 0.982 | S. cerevisiae deletion strains, locus YEL061C, strain CIN8, hits give low values 1 | S. cerevisiae deletion strains, locus YER110C, hits give low values 0.978 | S. cerevisiae deletion strains, locus YER155C, strain BEM2, hits give low values 0.991 | S. cerevisiae deletion strains, locus YER167W, strain BCK2, hits give low values 0.994 | S. cerevisiae deletion strains, locus YGL078C, strain dbp3, hits give low values 0.968 | S. cerevisiae deletion strains, locus YGL086W, strain mad1, hits give low values 0.977 | S. cerevisiae deletion strains, locus YGL248W, strain PDE1, hits give low values 0.989 | S. cerevisiae deletion strains, locus YGR078C, strain PAC10, hits give low values 1.01 | S. cerevisiae deletion strains, locus YGR135W, strain pre9, hits give low values 1 | S. cerevisiae deletion strains, locus YGR229C, strain SMI1, hits give low values 1.01 | S. cerevisiae deletion strains, locus YGR252W, strain gcn5, hits give low values 0.961 | S. cerevisiae deletion strains, locus YHR030C, strain SLT2, hits give low values 0.989 | S. cerevisiae deletion strains, locus YHR079C, strain IRE1 (second series), hits give low values 0.982 | S. cerevisiae deletion strains, locus YHR094C, strain hxt1, hits give low values 0.979 | S. cerevisiae deletion strains, locus YHR129C, strain ARP1, hits give low values 0.997 | S. cerevisiae deletion strains, locus YHR200W, strain rpn10, hits give low values 0.978 | S. cerevisiae deletion strains, locus YIL066C, strain RNR3, hits give low values 0.988 | S. cerevisiae deletion strains, locus YIL073C, strain SPO22, hits give low values 0.999 | S. cerevisiae deletion strains, locus YIL125W, strain kgd1, hits give low values 0.983 | S. cerevisiae deletion strains, locus YIR030C, strain dcg1, hits give low values 0.991 | S. cerevisiae deletion strains, locus YJL095W, strain BCK1, hits give low values 1.01 | S. cerevisiae deletion strains, locus YJL134W, strain LCB3, hits give low values 0.989 | S. cerevisiae deletion strains, locus YJL168C, strain set2, hits give low values 0.974 | S. cerevisiae deletion strains, locus YJL187C, strain SWE1 (second series), hits give low values 0.988 | S. cerevisiae deletion strains, locus YJR043C, strain POL32, hits give low values 1.01 | S. cerevisiae deletion strains, locus YJR075W, strain HOC1, hits give low values 1.01 | S. cerevisiae deletion strains, locus YKL009W, strain mrt4, hits give low values 0.964 | S. cerevisiae deletion strains, locus YKL068W, hits give low values 0.985 | S. cerevisiae deletion strains, locus YKL085W, strain MDH1 (second series), hits give low values 0.992 | S. cerevisiae deletion strains, locus YKL085W, strain MDH1, hits give low values 0.992 | S. cerevisiae deletion strains, locus YKL190W, strain CNB1, hits give low values 1 | S. cerevisiae deletion strains, locus YKR001C, strain vps1, hits give low values 0.982 | S. cerevisiae deletion strains, locus YLR039C, strain RIC1, hits give low values 1.01 | S. cerevisiae deletion strains, locus YLR058C, strain SHM2, hits give low values 0.997 | S. cerevisiae deletion strains, locus YLR102C, strain apc9, hits give low values 0.988 | S. cerevisiae deletion strains, locus YLR262C, strain YPT6, hits give low values 1 | S. cerevisiae deletion strains, locus YLR268W, strain sec22, hits give low values 0.99 | S. cerevisiae deletion strains, locus YLR330W, strain CHS5, hits give low values 0.998 | S. cerevisiae deletion strains, locus YLR342W, strain FKS1 (second series), hits give low values 0.983 | S. cerevisiae deletion strains, locus YLR371W, strain rom2, hits give low values 0.976 | S. cerevisiae deletion strains, locus YLR418C, strain cdc73, hits give low values 0.974 | S. cerevisiae deletion strains, locus YML016C, strain PPZ1, hits give low values 0.99 | S. cerevisiae deletion strains, locus YML032C, strain rad52, hits give low values 0.965 | S. cerevisiae deletion strains, locus YML124C, strain tub3, hits give low values 0.991 | S. cerevisiae deletion strains, locus YMR078C, strain ctf18, hits give low values 0.973 | S. cerevisiae deletion strains, locus YMR223W, strain ubp8, hits give low values 0.966 | S. cerevisiae deletion strains, locus YMR263W, strain SAP30, hits give low values 1 | S. cerevisiae deletion strains, locus YMR307W, strain GAS1, hits give low values 0.976 | S. cerevisiae deletion strains, locus YNL067W, strain RPL9B, hits give low values 1 | S. cerevisiae deletion strains, locus YNL128W, strain TEP1, hits give low values 0.998 | S. cerevisiae deletion strains, locus YNL153C, strain GIM3, hits give low values 1 | S. cerevisiae deletion strains, locus YNL233W, strain BNI4, hits give low values 0.997 | S. cerevisiae deletion strains, locus YNL250W, strain rad50, hits give low values 0.972 | S. cerevisiae deletion strains, locus YNL271C, strain bni1, hits give low values 0.966 | S. cerevisiae deletion strains, locus YNL298W, strain CLA4, hits give low values 0.967 | S. cerevisiae deletion strains, locus YNL307C, strain MCK1, hits give low values 0.972 | S. cerevisiae deletion strains, locus YNL322C, strain KRE1, hits give low values 1 | S. cerevisiae deletion strains, locus YNR052C, strain pop2, hits give low values 0.967 | S. cerevisiae deletion strains, locus YOL006C, strain TOP1, hits give low values 0.986 | S. cerevisiae deletion strains, locus YOL012C, strain htz1 0.731 | S. cerevisiae deletion strains, locus YOL147C, strain pex11, hits give low values 0.988 | S. cerevisiae deletion strains, locus YOR061W, strain CKA2, hits give low values 0.99 | S. cerevisiae deletion strains, locus YOR069W, strain VPS5, hits give low values 0.99 | S. cerevisiae deletion strains, locus YOR136W, strain idh2, hits give low values 0.979 | S. cerevisiae deletion strains, locus YOR144C, strain elg1, hits give low values 0.985 | S. cerevisiae deletion strains, locus YOR184W, strain ser1, hits give low values 0.942 | S. cerevisiae deletion strains, locus YOR316C, strain cot1, hits give low values 0.977 | S. cerevisiae deletion strains, locus YPL055C, strain LGE1, hits give low values 1.04 | S. cerevisiae deletion strains, locus YPL241C, strain CIN2, hits give low values 0.972 | S. cerevisiae deletion strains, locus YPR119W, strain clb2, hits give low values 0.979 | S. cerevisiae deletion strains, locus YPR141C, strain kar3, hits give low values 0.972 | S. cerevisiae deletion strains, locus YPR163C, strain tif3, hits give low values 0.983 | S. cerevisiae deletion strains, locus YPR167C, strain met16, hits give low values 0.985 | S. cerevisiae deletion strains, strain wtn01, hits give low values 0.98 | S. cerevisiae strains, strain wild type, hits give low values 1
